Source: PubChem BioAssay (NCI)
The panel holds about 79,000 compounds, 15% with a hit somewhere; the sample as a whole holds those more often. Values without a mark were called inactive. Active and inactive are the calls of the source. No stated cut-off is given here; in the data, active means growth inhibition above about 70%; inactive means the rest.

What was measured:
[1] = NCI Yeast Anticancer Drug Screen. Data for the rad50 strain (AID 155);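 further: 0% = growth of vehicle-only cultures of the same strain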; settings: S. cerevisiae rad50 strain growth inhibition, active compounds read high
Method in brief: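 Vehicle-treated cultures provide the reference for the growth inhibition reported for compound-exposed, repair-deficient yeast.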

[2] = NCI Yeast Anticancer Drug Screen. Data for the mec2-1 strain (AID 157); settings: S. cerevisiae mec2-1 strain, active compounds read high
Method in brief: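 Cells of the genetically defined mec2-1 yeast strain are incubated with test compound. Inhibition of growth is calculated against vehicle-treated controls.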

[3] = NCI Yeast Anticancer Drug Screen. Data for the sgs1 mgt1 strain (AID 161);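 further: 0% = growth of cultures given vehicle only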; settings: S. cerevisiae sgs1 mgt1 strain, active compounds read high
Method in brief: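 Mutant yeast exposed to compound; growth scored against vehicle-only wells.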

[4] = NCI Yeast Anticancer Drug Screen. Data for the cln2 rad14 strain (AID 165);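 further: 0% = growth equal to vehicle treated cultures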; settings: S. cerevisiae cln2 rad14 strain, active compounds read high
Method in brief: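 The screen exposed genetically defined yeast (cln2 rad14) to test compounds and scored growth inhibition relative to vehicle-treated controls.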

[5] = NCI Yeast Anticancer Drug Screen. Data for the bub3 strain (AID 167); settings: S. cerevisiae bub3 mutant strain, active compounds read high
Method in brief: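 Mutant yeast screening strain plus compound; vehicle-treated cultures serve as the 0% inhibition reference.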

[6] = NCI Yeast Anticancer Drug Screen. Data for the mlh1 rad18 strain (AID 175); settings: S. cerevisiae mlh1 rad18 strain growth inhibition, active compounds read high
Method in brief: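 Compound-treated yeast growth, normalised to vehicle controls. Strain bears defined DNA repair mutations.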

[7] = at 5.0 µM (retest, dose inferred, filed as 0.5)
[8] = at 50.0 µM (retest, dose inferred, filed as 5.0)

SMILES | growth inhibition [1, 7] | growth inhibition [1, 8] | growth inhibition ([1]; at 50.0 µM) | growth inhibition [2, 7] | growth inhibition [2, 8] | growth inhibition ([2]; at 50.0 µM) | growth inhibition [3, 7] | growth inhibition [3, 8] | growth inhibition ([3]; at 50.0 µM) | growth inhibition [4, 7] | growth inhibition [4, 8] | growth inhibition ([4]; at 50.0 µM) | growth inhibition [5, 7] | growth inhibition [5, 8] | growth inhibition ([5]; at 50.0 µM) | growth inhibition [6, 7] | growth inhibition [6, 8] | growth inhibition ([6]; at 50.0 µM)
c1ccc2cc3c(ccc4cccc[n+]43)cc2c1 | 17% | 28% | 34.3% | 20% | 52% | 18% | 23% | 53% | 35.6% | 30% | 29% | 71.5% (active) | -4% | 8% | 27.7% | 10% | 45% | 29.9%
CCC[N+]1=C(/C=C/c2cc(C)c3cccnc3c2O)C(C)(C)c2ccccc21 | 12% | 94% (active) | 93.7% (active) | 27% | 95% (active) | 90.3% (active) | 7% | 93% (active) | 86.5% (active) | -7% | 90% (active) | 81.8% (active) | 4% | 93% (active) | 92% (active) | 19% | 93% (active) | 93% (active)
CCOc1ccc2c(c1)nc1cc(Cl)ccc1[n+]2C | 9% | 81% (active) | 85.5% (active) | 12% | 84% (active) | 87.2% (active) | -2% | 82% (active) | 86.5% (active) | 8% | 68% | 75.2% (active) | 26% | 88% (active) | 82.8% (active) | 18% | 81% (active) | 89.7% (active)
COc1cccc(C2c3cc4c(cc3OC(N3CCOCC3)C2C)OCO4)c1 (configuration not stated) | 25% | 16% | -11.8% | 14% | 6% | -9.25% | 9% | 7% | 3.2% | 11% | 6% | 8.45% | 26% | 13% | 0.2% | 20% | 13% | -3.05%
CCOC(=O)N(c1ccccc1)N(CC)C(=O)/C(C)=N/Nc1ccc([N+](=O)[O-])cc1 | 6% | 93% (active) | 97.7% (active) | 5% | 94% (active) | 95.8% (active) | 9% | 94% (active) | 97.7% (active) | 10% | 95% (active) | 92.2% (active) | -10% | 92% (active) | 95.8% (active) | -1% | 94% (active) | 97% (active)
COc1ccc(C(C)c2cc3c(cc2OC/C(C)=N/NC(N)=O)OCO3)cc1 (configuration not stated) | 61% | 93% (active) | 74.4% (active) | 43% | 99% (active) | 71.6% (active) | 41% | 87% (active) | 82% (active) | 19% | 97% (active) | 19.6% | 58% | 99% (active) | 88.1% (active) | 61% | 96% (active) | 90.3% (active)
CC(C)c1ccc2c(c1)CC[C@@H]1[C@](C)(CO)CCC[C@]21C | 4% | 94% (active) | 34.8% | 4% | 94% (active) | 89.8% (active) | 0% | 99% (active) | 43.2% | 2% | 96% (active) | 68.2% | -3% | 95% (active) | 89.1% (active) | -16% | 95% (active) | 97.3% (active)
CC1=NN(C(=O)c2ccncc2)C(=O)C1N=Nc1ccc(C)c([N+](=O)[O-])c1 (configuration not stated) | 10% | 61% | 47.5% | 2% | 28% | 19.4% | 29% | 94% (active) | 88.8% (active) | 6% | 24% | -14.6% | 1% | 18% | 3.65% | 12% | 69% | 20.4%
O=C(Nc1cccc(Cl)c1)c1ccc([N+](=O)[O-])cc1 | 10% | 8% | -8.65% | -11% | -6% | -10.8% | 6% | 4% | -12.7% | 4% | 17% | -27.4% | 23% | 32% | -6.8% | 17% | 26% | -0.9%
CCOC(=O)CCCCCN | 6% | 8% | -4.55% | 1% | 2% | -7.75% | 1% | 7% | 34.1% | 9% | -2% | -39.5% | 2% | -4% | 1.75% | 5% | 6% | -30.3%
CCCCCCCCCCS(=O)(=O)Nc1ccc(C(=O)NN)cc1 | 60% | 83% (active) | 92.6% (active) | 29% | 48% | 71% (active) | 42% | 82% (active) | 89.5% (active) | 54% | 80% (active) | 91% (active) | 48% | 82% (active) | 79% (active) | 69% | 87% (active) | 92.7% (active)
COc1ccc2c(c1)OC(OC)(c1ccccc1)C(O)(OC)C2=O (configuration not stated) | 1% | 21% | 40.7% | -7% | 22% | 31.8% | 3% | 35% | 59% | -9% | 15% | 7.25% | -1% | 17% | 20.4% | -4% | 33% | 44.4%
c1cc[c]([Sn]([S]c2ccccn2)([c]2ccccc2)[c]2ccccc2)cc1 | 100% (active) | 99% (active) | 99.5% (active) | 100% (active) | 99% (active) | 99.5% (active) | 99% (active) | 99% (active) | 99.1% (active) | 99% (active) | 99% (active) | 97% (active) | 96% (active) | 99% (active) | 99.2% (active) | 99% (active) | 99% (active) | 99.2% (active)
C1=Nc2ccccc2C=Nc2ccccc2C=Nc2ccccc2C=Nc2ccccc21.[Cl-].[Pt+2] | 55% | 93% (active) | 85% (active) | 80% (active) | 97% (active) | 82.2% (active) | 36% | 89% (active) | 76.8% (active) | 25% | 69% | 60% | 75% (active) | 87% (active) | 74.7% (active) | 63% | 97% (active) | 81.4% (active)
CC/C(=C(\CC)c1ccc(OCCN2CCOCC2)cc1)c1ccc(OCCN2CCOCC2)cc1 | 47% | 63% | 82.8% (active) | 36% | 62% | 70.5% (active) | 67% | 88% (active) | 89% (active) | 62% | 64% | 83.5% (active) | 59% | 68% | 79.9% (active) | 30% | 72% (active) | 87.8% (active)
Cc1[nH]c2ccccc2c1-c1ccccc1 | -126% | 98% (active) | 99.5% (active) | -48% | 99% (active) | 99.6% (active) | -65% | 98% (active) | 99.5% (active) | -53% | 99% (active) | 99% (active) | -62% | 98% (active) | 99.4% (active) | -122% | 98% (active) | 99.5% (active)
CCN(CC)c1ccc(Cl)c2c1C(O)(C(C)C)C2(C)C (configuration not stated) | -20% | 96% (active) | 88.2% (active) | 9% | 97% (active) | 92.4% (active) | 1% | 97% (active) | 89.7% (active) | 24% | 98% (active) | 89.3% (active) | 14% | 98% (active) | 89.8% (active) | 17% | 98% (active) | 87.5% (active)
CCC(CO)Nc1nc2ccc(Br)cc2c2ccccc12 (configuration not stated) | 15% | 82% (active) | 76% (active) | 4% | 59% | 49.5% | 5% | 95% (active) | 86% (active) | 0% | 56% | 66% | 2% | 84% (active) | 63.6% | 8% | 96% (active) | 93.9% (active)
FC(F)(F)c1cccc(N2CCN(c3c4c(nc5ccccc35)CCCCC4)CC2)c1 | -4% | 96% (active) | 95.5% (active) | 4% | 99% (active) | 97.7% (active) | 11% | 98% (active) | 93.8% (active) | -14% | 96% (active) | 95.5% (active) | -4% | 97% (active) | 92% (active) | 22% | 98% (active) | 95.7% (active)
